# Compounds without any hit were thinned out: in the full panel of roughly 83,000, 20% have a hit.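 Note: values are percent growth. 100 is the growth of untreated cells, values between 100 and 0 indicate rising inhibition; between -100 and 0 indicates cell death.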 Values without a mark were called inactive. The source made the active and inactive calls.
# Tested on: NCI-H322M lung
# Experiment: NCI-60 one-dose screen, 48 h (100 = growth as untreated, 0 = no growth, -100 = all killed)
# Conditions: 10 µM unless noted
# Description: Growth inhibition of the NCI-H322M human Non-Small Cell Lung tumor cell line is measured as a screen for anti-cancer activity. Cells are grown in 96 well plates and exposed to the test compound for 48 hours. Compounds are tested at a single concentration, which is 10^-5 M for most compounds. The reported endpoint is percent growth (GI% or GIPRCNT), where numbers from 0 - 100% represent growth inhibition, and numbers from -100% - 0 represent cell death. For example, a value of 40 represents 60% growth inhibition. A value of 0 means no net growth occurred over the course of the experiment. A value of -40 indicates 40% of cells at the beginning of the experiment died by the end of the experiment. A value of -100 means all cells are dead at the end of the experiment.
# NCI-60 Human Tumor Cell Lines Screen was performed using the standard one-dose NCI protocol, which is described in more detail at https://dtp.cancer.gov/discovery_development/nci-60/default.htm.
# Compounds with GIPRCNT values below 10 were considered active. Activity score was based on GIPRCNT using the following formula: […]
# Score is 0 for GIPRCNT values of 100 or above, 50 for GIPRCNT values of 0, and 100 for GIPRCNT values of -100.
row,SMILES,growth
1,CN(C)CC(=O)Nc1ccc(Cn2nnc3c2C(=O)c2nnn(Cc4ccc(NC(=O)CN(C)C)cc4)c2C3=O)cc1,-52.6% (active)
2,Cn1cc(-c2csc(-c3cn(C)c4ncccc34)n2)c2ccccc21,45.1%
3,COc1cc(OC)c(/C=C/c2cc[n+](C)c3ccccc23)c(OC)c1,6.52% (active)
4,CC1=C(NCCN2CCCC2)C(=O)c2c(OCc3cccc(Cl)c3)cccc2C1=O,75.8%
5,O=C(/C=C/c1cccc(Br)c1)c1ccccc1,97.7%
6,CC(=O)C1=C(O)C=C2Oc3c(C(=O)/C=C/c4ccccc4)c(O)c(C)c(O)c3[C@]2(C)C1=O,31.5%
7,COCCOC(=O)C1=C(C)NC(=S)NC1c1ccc2c(c1)OCO2 (stereo not given),101%
8,Cc1ccc(S(=O)(=O)N(CCc2ccc(Cl)cc2)S(=O)(=O)c2ccc(C)cc2)cc1,93.1%
9,CCN(CC)CCCNc1cc(OC)cc2nc3cc(Cl)ccc3nc12,-0.828% (active)
10,CCOC(=O)c1cnc2cc(Cl)c(F)cc2c1Nc1cccc(NS(C)(=O)=O)c1,96.3%
11,COc1cc(C2CC(=O)c3c(C)nn(-c4nc5ccccc5[nH]4)c3C2)cc(OC)c1OC (stereo not given),67.8%
12,O=C(CCN1CCOCC1)Nc1ccc(Cn2nnc3c2C(=O)c2nnn(Cc4ccc(NC(=O)CCN5CCOCC5)cc4)c2C3=O)cc1,10%
13,CN1CCN(Cc2ccc(NC(=O)c3cncc(C#Cc4cncc5nccnc45)c3)cc2C(F)(F)F)CC1,43.6%
14,C[C@@H]1CC[C@@H]2[C@@H]1[C@H](OC(=O)/C=C/c1ccccc1)[C@]1(C3CCCCC3)C[C@@H](OC(=O)CO)[C@@]2(C)O1,92.9%
15,CC(=O)OCC1OC(OC2=C(CC=C(Cl)Cl)C(=O)c3ccccc3C2=O)C(OC(C)=O)C(OC(C)=O)C1OC(C)=O (stereo not given),102%
16,C=CC[N+]1(CC)CCN=C1CCCCCCCCCCCCCCCCC (stereo not given),27.8%
17,S=c1[nH]nc(CSc2ncnc3c2c(-c2ccccc2)cn3-c2ccc(Cl)cc2)o1,97.9%
18,CCOC(=O)C(CC)n1c(=O)c2cc(OC)c(OC)cc2c2cnc3[nH]ccc3c21 (stereo not given),71%
19,COc1c(Cl)cc(Cl)cc1Cl,129%
20,CCOC(=O)C(=Cc1ccccc1F)C(=O)OCC,94%

row,SMILES,growth
1,OCCNCCNc1c2ccccc2nc2ccccc12,52.7%
2,CC(C)CC(CC1=CCC2CC1C2(C)C)C1=C(O)C(C)(C)C(=O)C(C)(C)C1=O (stereo not given),9.97% (active)
3,NS(=O)(=O)c1ccc(Nc2nc3n[nH]c(Nc4ccccc4)c3c(=O)[nH]2)cc1,101%
4,CC#CC#Cc1cccc(=O)o1,50.3%
5,COc1cnc2c(c1)C(=O)c1c-2n(CCCN2CCCC2)c(=O)c2cc([N+](=O)[O-])ccc12,-11.9% (active)
6,CCCCCCCCCCCCCCCCCCNC(=O)[C@H]1CSC(c2ccc(OC)c(F)c2)N1 (stereo not given in full),38.4%
7,COc1cccc(-c2nc3sccn3c2-c2ccnc(NCCCNS(=O)(=O)c3ccccc3)c2)c1,69.4%
8,CCCN(CCC)CN(CCC)CCC,97.6%
9,Oc1ccc2c(=S)cc(-c3ccc(Br)cc3)oc2c1O,10.5%
10,O=C1c2cc3c(cc2-c2c1c1cc(Cl)c(Cl)cc1c(=O)n2C[C@H](O)CO)OCO3,-16% (active)
11,O=C1C2CC=CCC2C(=O)N1CNc1ccc(Cl)cc1 (stereo not given),92.2%
12,C[C@H](CCC(=O)O)[C@H]1CC[C@H]2[C@@H]3CC[C@@H]4/C(=C\c5ccco5)C(=O)/C(=C\c5ccco5)C[C@]4(C)[C@H]3CC[C@]12C,95.6%
13,COCCOc1ccc(-c2nc3ccc(-c4nc5ccc(N6CCN(C)CC6)cc5[nH]4)cc3[nH]2)cc1,17%
14,COc1ccc(/C=C2\N=C3Sc4cc(Cl)ccc4C(=O)N3C2=O)cc1,95.8%
15,COc1ccc(C2c3ccc4ccccc4c3Oc3ncnc(N)c32)cc1 (stereo not given),88%
16,COc1ccc(-c2cc(-c3ccc(N(C)C)cc3)nc(NC(=O)c3ccncc3)n2)cc1,87.8%
17,O=C(O)c1cccc2c1-c1ccccc1C2=O,83.9%
18,CCOC(=O)CC(C)=N,121%
19,O=C1/C(=C/c2ccc(F)cc2)CN(C(=O)CCN2CCC(=NO)CC2)C/C1=C\c1ccc(F)cc1,-11.8% (active)
20,Nc1nc(SCc2ccccc2)c2ncn(C3CCCC3)c2n1,103%
